This is an account of results in PubChem BioAssay (NCATS).

Inconclusive results are not listed. Activity calls are given as the source filed them. Unless noted, the call rests on the fitted dose curve; in most records, active means well fitted curve in the direction sought with a large enough effect; inconclusive means small, poorly fitted or top-dose-only effect, or another doubt; inactive means no such curve, though single readings can be large; an effect the other way counts as inactive or inconclusive.

Test [1] can be described thus: qHTS assay for small molecule agonists of retinoid X receptor alpha signaling (AID 588544; calls by dose curve;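 on activation: 0% = DMSO basal wells and 100% = reference agonist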). The settings on record: HEK293T RXRa-UAS-bla, beta-lactamase reporter, 18 h; 530 nm emission.
Test [2] deals with Retinoic acid receptor RXR-alpha (Homo sapiens) (UniProt P19793). Described as above. The settings on record: HEK293T RXRa-UAS-bla, beta-lactamase reporter, 18 h; series mostly up to 76.7 µM.
Retinoic acid receptor RXR-alpha (Homo sapiens), sequence (P19793 whole entry, looked up): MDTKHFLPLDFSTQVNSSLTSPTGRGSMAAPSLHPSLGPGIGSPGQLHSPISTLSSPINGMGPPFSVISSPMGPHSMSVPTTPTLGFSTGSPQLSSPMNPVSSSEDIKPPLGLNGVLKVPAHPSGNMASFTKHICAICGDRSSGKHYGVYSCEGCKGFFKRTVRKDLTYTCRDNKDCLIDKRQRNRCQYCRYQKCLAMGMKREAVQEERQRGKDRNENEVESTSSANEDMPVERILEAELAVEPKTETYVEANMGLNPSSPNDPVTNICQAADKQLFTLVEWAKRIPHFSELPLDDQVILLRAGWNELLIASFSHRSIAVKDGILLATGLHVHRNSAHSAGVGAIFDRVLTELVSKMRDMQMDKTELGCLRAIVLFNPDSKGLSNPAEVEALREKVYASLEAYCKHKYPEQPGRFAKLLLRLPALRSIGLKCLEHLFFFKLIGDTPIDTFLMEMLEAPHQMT
Test [3] deals with Thyroid hormone receptor beta (Homo sapiens) (UniProt P10828). Nature of the test: qHTS assay for small molecule agonists of thyroid hormone receptor beta signaling (AID 588545; calls by dose curve;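 further: 0% = DMSO only and 100% = 10 nM T3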). The settings on record: TR-UAS-bla GripTite HEK 293, beta-lactamase ratio, agonist mode, 18 h, percent of T3 response, DMSO as zero; series mostly up to 76.7 µM. In outline: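 TR-UAS-bla-GripTite HEK 293 cells in medium with 2% charcoal/dextran FBS, 0.1 mM NEAA and 1 mM sodium pyruvate were treated with titrated compounds for 18 hrs at 37 C. Beta-lactamase reporter was read with CCF4 dye (ex 405, em 460/530 nm); EC50 from Hill fits.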
Thyroid hormone receptor beta (Homo sapiens), sequence (P10828 whole entry, looked up): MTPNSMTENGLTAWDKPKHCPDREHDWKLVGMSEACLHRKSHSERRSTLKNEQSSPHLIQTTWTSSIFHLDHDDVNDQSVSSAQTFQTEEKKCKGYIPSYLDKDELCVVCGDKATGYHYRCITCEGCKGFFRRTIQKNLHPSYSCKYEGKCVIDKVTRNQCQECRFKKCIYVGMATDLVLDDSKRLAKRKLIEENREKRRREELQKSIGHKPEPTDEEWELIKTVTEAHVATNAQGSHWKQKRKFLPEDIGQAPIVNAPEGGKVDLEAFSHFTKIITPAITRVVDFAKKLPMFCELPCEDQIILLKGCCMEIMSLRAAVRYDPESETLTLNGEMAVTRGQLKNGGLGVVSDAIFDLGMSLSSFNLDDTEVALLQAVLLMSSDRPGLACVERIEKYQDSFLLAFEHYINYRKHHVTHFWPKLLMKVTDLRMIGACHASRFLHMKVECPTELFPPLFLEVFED

The target in test [4] is Voltage-gated inwardly rectifying potassium channel KCNH2 (Homo sapiens) (UniProt Q12809). Nature of the test: qHTS Assay for Small Molecule Inhibitors of the Human hERG Channel Activity (AID 588834).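 Further: top concentration of the series differs between compounds; on the % scale 0 is the no-effect control and ±100 the full control effect; lower thallium flux fluorescence means stronger hERG block; nearly all actives have a fitted effect of over 50% in size.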 The note with it: U2OS BacMam hERG, FluxOR thallium flux fluorescence; series mostly up to 92.2 µM. The method, boiled down: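 In hERG-transduced U2OS cells, dye-loaded for 1 hr at room temperature in dark, test compounds incubated 10 min at 37 °C before thallium stimulation. AC50 values derived by Hill modelling of concentration-response.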
Voltage-gated inwardly rectifying potassium channel KCNH2 (Homo sapiens), sequence (Q12809 whole entry, looked up): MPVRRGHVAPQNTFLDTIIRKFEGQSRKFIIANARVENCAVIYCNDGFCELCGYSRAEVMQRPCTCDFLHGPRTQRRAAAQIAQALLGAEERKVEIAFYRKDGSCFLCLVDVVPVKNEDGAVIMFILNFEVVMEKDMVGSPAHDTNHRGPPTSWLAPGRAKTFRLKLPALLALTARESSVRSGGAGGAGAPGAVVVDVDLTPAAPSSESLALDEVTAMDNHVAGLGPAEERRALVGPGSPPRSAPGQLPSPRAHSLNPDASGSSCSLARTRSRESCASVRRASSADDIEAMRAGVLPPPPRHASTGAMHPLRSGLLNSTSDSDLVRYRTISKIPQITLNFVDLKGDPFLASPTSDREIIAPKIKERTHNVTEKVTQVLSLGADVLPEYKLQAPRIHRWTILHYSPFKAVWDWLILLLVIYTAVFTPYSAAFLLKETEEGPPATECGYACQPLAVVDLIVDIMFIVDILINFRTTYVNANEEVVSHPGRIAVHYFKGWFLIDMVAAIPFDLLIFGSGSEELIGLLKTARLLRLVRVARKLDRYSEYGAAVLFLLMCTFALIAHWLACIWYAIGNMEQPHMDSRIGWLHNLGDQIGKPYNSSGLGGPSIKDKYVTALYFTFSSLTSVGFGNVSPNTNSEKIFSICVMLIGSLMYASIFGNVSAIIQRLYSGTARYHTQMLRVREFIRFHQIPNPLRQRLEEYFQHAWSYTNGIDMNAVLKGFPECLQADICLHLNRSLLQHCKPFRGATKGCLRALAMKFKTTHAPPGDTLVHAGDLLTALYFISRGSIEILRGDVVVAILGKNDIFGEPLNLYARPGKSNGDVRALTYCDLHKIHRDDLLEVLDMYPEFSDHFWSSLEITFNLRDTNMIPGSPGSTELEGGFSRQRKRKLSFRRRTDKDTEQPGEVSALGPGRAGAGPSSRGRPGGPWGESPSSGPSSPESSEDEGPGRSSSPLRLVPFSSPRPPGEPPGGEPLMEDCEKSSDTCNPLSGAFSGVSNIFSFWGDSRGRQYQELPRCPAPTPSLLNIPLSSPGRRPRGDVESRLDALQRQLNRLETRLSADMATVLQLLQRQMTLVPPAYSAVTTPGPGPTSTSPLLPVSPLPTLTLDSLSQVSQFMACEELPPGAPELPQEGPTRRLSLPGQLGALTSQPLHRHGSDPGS

Test [5] can be described thus: qHTS assay for small molecule activators of the p53 signaling pathway (AID 651743; active means well fitted activation curve with a large enough effect in the signal ratio, not every such curve was filed as active; the % refers to the signal ratio; further: % of control where 0% means no effect). The settings on record: HCT-116 p53RE-bla, beta-lactamase FRET ratio, 16 h; stronger effect = higher value. In outline: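 Following 16 hours of compound exposure at 37 C, HCT-116 cells bearing the p53RE-bla reporter were loaded with LiveBLAzer B/G FRET substrate for 2 hours at room temperature and fluorescence intensity was recorded.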

Test [6] in a line: qHTS assay for small molecule activators of the nuclear factor-kappa B (NF-kB) signaling pathway (AID 651749; active means well fitted activation curve with a large enough effect in the signal ratio; the % refers to the signal ratio; further: % of control where 0% means no effect). The settings on record: NF-kB-bla ME-180 cells, beta-lactamase FRET ratio, 16 h; stronger effect = higher value. In outline:
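In this qHTS format, compounds acting as activators increase NF-kB-driven beta-lactamase in ME-180 cells, measured as disrupted FRET after 16 hr exposure at 37C and 5% CO2.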

Test [7] in a line: qHTS assay for small molecule disruptors of the mitochondrial membrane potential - 1 hr assay (AID 651754; calls by dose curve; further: on the % scale 0 is the no-effect control and ±100 the full control effect; nearly all actives have a fitted effect of over 35% in size). The settings on record: series mostly up to 92.2 µM. The method, boiled down: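 Mitochondrial potential in living HepG2 cells after 1 hr compound treatment at 37C was read with Mito-MPS dye added for a further 30 min. Red aggregate and green monomer fluorescence were measured; loss of potential leaves dye as cytoplasmic monomers.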

Test [8] is described as follows: qHTS assay for small molecule disruptors of the mitochondrial membrane potential - 5 hr assay (AID 651755; calls by dose curve; further: on the % scale 0 is the no-effect control and ±100 the full control effect; nearly all actives have a fitted effect of over 40% in size). The note with it: JC-1-type ratio dye; series mostly up to 92.2 µM. The method, boiled down: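 Read-out: ratiometric Mito-MPS fluorescence, green monomer (ex 490/em 535) vs red mitochondrial aggregate (ex 540/em 590). HepG2 cells treated 5 hr at 37C before 30 min dye loading.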

Test [9] has as its target Tumor necrosis factor (Homo sapiens) (UniProt P01375). Nature of the test: qHTS assay to identify small molecules that stimulate Tumor Necrosis Factor-alpha (TNF-alpha) secretion (AID 651757; active means well fitted curve in the direction sought with a large enough effect in the signal ratio; the % refers to the signal ratio; further: 0% is about no effect). The note with it: Human cells, HTRF 665/615 ratio; series mostly up to 92.2 µM. The method, boiled down: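 Secreted TNF-alpha quantified by TR-FRET sandwich of two labeled anti-TNF-alpha antibodies, incubated 3 hr at room temperature. Preceded by 17 hr, 37 C compound treatment of THP-1 cells at 3000 cells/well.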

Test [10] can be described thus: qHTS assay to identify small molecules that stimulate interleukin-8 (IL-8) secretion (AID 651758; active means well fitted activation curve with a large enough effect in the signal ratio; the % refers to the signal ratio; further: 0% is about no effect). The note with it: HTRF ratio (665/615); series mostly up to 92.2 µM. The method, boiled down: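 Compounds are added to THP-1 cells (2000 per well) and left 16 hrs at 37 C. A labeled anti-IL-8 antibody pair is then added, and IL-8 secretion is measured by time-resolved FRET after 1-3 hrs at room temperature.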

Test [11] in a line: qHTS assay for environmental chemicals that activate the Aryl hydrocarbon Receptor (AhR) signaling pathway (AID 651777). Further: % of control where 0% means no effect; nearly all actives have a fitted effect of over 15% in size. The note with it: 1A2-DRE human hepatoma cells, luciferase, 24 h; activation: stronger effect = higher value. The method, boiled down: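 Stable CYP1A2 promoter/DRE-luciferase human hepatoma line treated 24 hr; One-Glo luminescence, 30 min RT.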
Test [12] has as its target Peroxisome proliferator-activated receptor alpha (Homo sapiens) (UniProt Q07869). Nature of the test: qHTS assay for small molecule agonists of the peroxisome proliferator-activated receptor alpha (PPARalpha) signaling pathway (AID 651778). Further: % of control where 0% means no effect. The settings on record: PathHunter PPARalpha complementation, chemiluminescence, 6 h; stronger effect = higher value. In outline:
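Enzyme-fragment complementation assay in which ligand-bound PPARalpha translocates and forms an active enzyme that generates chemiluminescence. Cells were plated overnight, exposed to compound for 6 hr at 37 C, and then given detection reagent for 60 min at room temperature.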

In test [13] the target is Nuclear receptor ROR-gamma (Homo sapiens) (UniProt P51449). Nature of the test: qHTS assay for small molecule antagonists of the retinoid-related orphan receptor gamma (ROR-gamma) signaling pathway (AID 651802).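 Further: luciferase reporter luminescence driven by ROR response element; on the % scale 0 is the no-effect control and ±100 the full control effect; nearly all actives have a fitted effect of over 60% in size.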 The note with it: ROR-gamma antagonist cell reporter assay; series mostly up to 92.2 µM. In outline: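 Luminescence (One-Glo, 30 min RT) measured 16 h after compound addition and doxycycline induction at 37C. Reporter: RORE-luciferase under TET-inducible ROR-gamma in CHO cells.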
Nuclear receptor ROR-gamma (Homo sapiens), sequence (P51449 whole entry, looked up): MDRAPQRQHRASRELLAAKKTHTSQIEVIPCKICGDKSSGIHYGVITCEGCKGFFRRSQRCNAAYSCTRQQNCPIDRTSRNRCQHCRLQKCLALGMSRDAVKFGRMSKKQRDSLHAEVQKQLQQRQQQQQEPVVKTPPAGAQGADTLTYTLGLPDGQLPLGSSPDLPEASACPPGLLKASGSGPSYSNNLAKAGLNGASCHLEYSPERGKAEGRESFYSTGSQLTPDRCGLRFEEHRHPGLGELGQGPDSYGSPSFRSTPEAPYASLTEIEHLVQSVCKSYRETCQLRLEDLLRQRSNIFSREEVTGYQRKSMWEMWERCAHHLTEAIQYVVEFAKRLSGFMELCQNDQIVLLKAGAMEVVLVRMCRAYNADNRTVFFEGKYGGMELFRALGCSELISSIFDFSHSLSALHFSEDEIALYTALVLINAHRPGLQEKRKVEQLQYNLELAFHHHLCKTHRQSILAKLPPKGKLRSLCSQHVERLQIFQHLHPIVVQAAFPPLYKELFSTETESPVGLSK

Test [14] is described as follows: qHTS assay for small molecule antagonists of the retinoid-related orphan receptor gamma (ROR-gamma) signaling pathway - cell viability counter screen (AID 720652; active means well fitted curve in the direction sought with a large enough effect in the repeat runs; an effect the other way counts as inactive or inconclusive;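 further: compound exposure lasted 16 hr before ATP read; on the % scale 0 is the no-effect control and ±100 the full control effect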). The note with it: RORgamma reporter cell line viability counter screen; series mostly up to 92.2 µM. The method, boiled down: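 Cytotoxicity counter screen: intracellular ATP (CellTiter-Glo luminescence) measured in the doxycycline-induced CHO RORE-luciferase reporter line after 16 hr compound exposure at 37 C, 5% CO2.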

The nature of test [15]: qHTS assay for small molecule agonists of the antioxidant response element (ARE) signaling pathway measured by Nrf2-dependant transcriptional activity - cell viability counter screen (AID 720653; active means well fitted curve in the direction sought with a large enough effect in the repeat runs; an effect the other way counts as inactive or inconclusive; further: on the % scale 0 is the no-effect control and ±100 the full control effect). The settings on record: ARE-bla HepG2 viability, CellTiter-Glo ATP luminescence, 16 h; stronger effect = lower value. In outline: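 ARE-bla HepG2 cells treated with compounds for 16 h at 37C; this counter screen measures viability as intracellular ATP by CellTiter-Glo luminescence after 30 min at room temperature.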

Test [16] is described as follows: qHTS assay for small molecule antagonists of retinoid X receptor alpha signaling (AID 588546; active means well fitted inhibition curve with a large enough effect in the signal ratio, with a control signal flat, not every such curve was filed as active; the % refers to the signal ratio;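 further: cells stimulated with 9-cis-retinoic acid as agonist; on the % scale 0 is the no-effect control and ±100 the full control effect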). The note with it: HEK293T RXRa-UAS-bla, beta-lactamase ratio, antagonist mode; measured here: W530 green channel, cytotoxicity proxy. The method, boiled down: (§1)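 Beta-lactamase reporter inhibition, read as CCF4 fluorescence ratio (ex 405, em 460/530 nm) after 2 h at RT. HEK293T UAS-bla cells, 2500/well, were stimulated with 9-cis-RA at 500 or 100 nM final alongside test compound for 18 h at 37 C.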

Test [17] has as its target Thyroid hormone receptor beta (Homo sapiens) (UniProt P10828). Nature of the test: qHTS assay for small molecule antagonists of thyroid hormone receptor beta signaling (AID 588547; active means well fitted inhibition curve with a large enough effect in the signal ratio, with a control signal flat, not every such curve was filed as active; the % refers to the signal ratio). The settings on record: TR-UAS-bla HEK293, beta-lactamase ratio, antagonist mode, 18 h. In outline: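 TR-UAS-bla GripTite HEK293 cells in 2% charcoal/dextran FBS medium; compounds 0.59 nM to 92 uM with T3 at 0.4nM final, 18 h at 37 C. Beta-lactamase read by CCF4 fluorescence (460/530 nm); Hill fits gave IC50 and efficacy.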

A short description of test [18]: qHTS assay for small molecule agonists of the antioxidant response element (ARE) signaling pathway measured by Nrf2-dependant transcriptional activity (AID 720636; active means well fitted curve in the direction sought with a large enough effect in the repeat runs; an effect the other way counts as inactive or inconclusive;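 further: HepG2 cells with an ARE-driven luciferase reporter; % of control where 0% means no effect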). The settings on record: ARE-luc HepG2, Nrf2 luciferase reporter, 16 h; series mostly up to 92.4 µM. In outline: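 Reporter gene assay, HepG2 ARE-luc: 16 hr compound, 37 C, 5% CO2; read-out luciferase luminescence.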

Test [19] has as its target Retinoic acid receptor RXR-alpha (Homo sapiens) (UniProt P19793). Nature of the test: qHTS assay for small molecule antagonists of retinoid X receptor alpha signaling (AID 588546).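 Further: cells stimulated with 9-cis-retinoic acid as agonist; on the % scale 0 is the no-effect control and ±100 the full control effect.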 The note with it: HEK293T RXRa-UAS-bla, beta-lactamase ratio, antagonist mode. In outline:
as §1

Test [20] in a line: qHTS assay for small molecule agonists of the antioxidant response element (ARE) signaling pathway (AID 651741; active means well fitted activation curve with a large enough effect in the signal ratio; the % refers to the signal ratio; further: % of control where 0% means no effect). The settings on record: HepG2 ARE-bla reporter, beta-lactamase FRET ratio, 16 h; series mostly up to 96 µM. In outline:
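Stably integrated ARE-beta-lactamase reporter HepG2 cells; 16 h compound incubation, 37 C; LiveBLAzer FRET substrate 2 h at room temperature; fluorescence intensity.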

Peroxisome proliferator-activated receptor alpha (Homo sapiens), sequence (Q07869 whole entry, looked up, the tested form may be a part): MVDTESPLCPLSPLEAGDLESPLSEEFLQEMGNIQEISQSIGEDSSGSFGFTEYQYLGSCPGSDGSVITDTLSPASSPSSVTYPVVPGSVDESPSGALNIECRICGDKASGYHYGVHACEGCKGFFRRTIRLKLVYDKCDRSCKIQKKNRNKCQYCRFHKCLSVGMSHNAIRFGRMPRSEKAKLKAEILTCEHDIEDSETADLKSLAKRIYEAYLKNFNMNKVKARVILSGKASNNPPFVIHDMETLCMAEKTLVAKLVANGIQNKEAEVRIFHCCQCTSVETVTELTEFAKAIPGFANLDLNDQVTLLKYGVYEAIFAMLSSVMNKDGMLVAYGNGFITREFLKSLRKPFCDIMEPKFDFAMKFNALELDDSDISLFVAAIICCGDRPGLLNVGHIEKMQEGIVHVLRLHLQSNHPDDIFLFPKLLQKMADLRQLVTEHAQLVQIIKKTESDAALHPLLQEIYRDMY
Tumor necrosis factor (Homo sapiens), sequence (P01375 whole entry, looked up): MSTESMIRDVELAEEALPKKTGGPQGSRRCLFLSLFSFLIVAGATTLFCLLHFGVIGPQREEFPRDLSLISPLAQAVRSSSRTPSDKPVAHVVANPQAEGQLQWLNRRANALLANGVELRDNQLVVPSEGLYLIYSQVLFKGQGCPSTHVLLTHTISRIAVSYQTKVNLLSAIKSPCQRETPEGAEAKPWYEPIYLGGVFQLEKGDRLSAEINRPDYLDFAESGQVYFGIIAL

Take `Cc1cccc(C(=O)O)c1[N+](=O)[O-]`: the figures for the max response in [1], in test [12] and in test [15] were -4.96%, -1.91% (inactive) and 5.5% (inactive), respectively. Also, the compound was classed as inactive in test [2] and in [3]. Besides, the Potency entry in test [4], in [7], in test [8], in [9], in [10] and in test [13] was “inactive” in each case. For the same compound, in [14], the Potency entry is “inactive”. Further, the activation in test [5] is 1.31% (inactive); in [6], -0.935% (inactive); in test [11] it was 1.97% (inactive).
For the compound `CNC(=O)N(c1ccccc1)c1ccccc1`, the max response is -17.1% in [1], 12.2% in test [16], -2.12% (inactive) in test [12] and -11.7% (inactive) in test [15]. Moreover, the compound was classed as inactive in test [2], in [3] and in test [18]. The activity change % (negative = inhibition) in test [17] was 10.1% (inactive). In addition, the values for the activation in test [5], in test [6] and in test [11] were 0.514% (inactive), 0.192% (inactive) and -0.495% (inactive), respectively. Besides, the Potency result in [7], in test [8], in test [9] and in test [14] was “inactive” in each case.
As to `Nc1cccc(O)c1`, the max response in [1] was -4.39%; in test [16], 6.84%; in test [12], 0.244% (inactive); in test [15], -0.321% (inactive). The compound was called inactive in test [2], in [3] and in test [18]. In addition, the activity change % (negative = inhibition) in test [17] is -7.53% (inactive). Besides, the Potency result in test [4], in [9], in test [13] and in test [14] was “inactive” throughout. Moreover, the figures for the activation in test [6] and in test [11] were -1.16% (inactive) and 2.45% (inactive), respectively.
In the case of `CCCCCCO`, the max response was -18.4% in test [1]; -3.18% in test [16]; -1.79% (inactive) in test [19]; 6.04% (inactive) in [12]; 4.6% (inactive) in test [15]. Besides, the call in test [2] and in test [18] was inactive. Moreover, the activity change % (negative = inhibition) in test [17] was 4.77% (inactive). The Potency result in [4], in [9], in test [10], in [13] and in test [14] was “inactive” throughout. The figures for the activation in test [5], in [6] and in test [11] were -2.65% (inactive), -0.278% (inactive) and -0.44% (inactive), respectively.
Regarding `O=[N+]([O-])c1ccc2nc[nH]c2c1`, the max response in [1] was -26.8%; in test [12] it was -4.28% (inactive). Also, the outcome in test [2], in test [3] and in test [18] was inactive. Moreover, the Potency entry in test [4], in test [10], in [13] and in test [14] was “inactive” in each case. In addition, the activation in test [6] is 0.954% (inactive).
With `CC(C)=C1CCC(C)CC1=O` (configuration not stated), the max response in test [1] is -4.57%; in test [16], 3.58%; in test [19], 6.87% (inactive); in test [12] it was -4.55% (inactive); in [15] it was 3.25% (inactive). The compound was called inactive in [2] and in [18]. In addition, the activity change % (negative = inhibition) in test [17] is -6.39% (inactive). In addition, the Potency entry in test [4], in test [20], in test [7], in [8], in test [9] and in [10] was “inactive” each time. Moreover, the Potency entry in test [13] and in [14] was “inactive” in each case. In addition, the activation in test [5] is -1.57% (inactive); in [6] it was -0.315% (inactive); in test [11] it was -0.665% (inactive).
Turning to `CCOC(=O)C(C)C(C)=O` (configuration not stated), the results for the max response in test [1], in [12] and in [15] were -14.3%, -3.29% (inactive) and -7.43% (inactive), respectively. Further, the compound was called inactive in [2], in test [3] and in test [18]. In addition, the activity change % (negative = inhibition) in test [17] is 2.26% (inactive). Further, the Potency result in [4], in test [8], in test [9] and in test [14] was “inactive” each time. In addition, the activation is 6.52% (inactive) in test [5] and 0.277% (inactive) in test [11].
